Results taken from PubChem BioAssay (NCATS).
Inconclusive results are not listed. A number with no mark means an inactive call. Activity calls are given as the source filed them. Calls follow the shape of the dose curve; as a rule, active = well fitted curve in the direction sought with a large enough effect; inconclusive = small, poorly fitted or top-dose-only effect, or another doubt; inactive = no such curve, though single readings can be large; an effect the other way counts as inactive or inconclusive.

Assay: Quantitative High-Throughput drug screen in 47 multiple myeloma cell lines against the NCATS MIPE library collection: NCIH929_DSMZ cell viability assay (AID 1918978)
Details: NCI-H929 myeloma viability, CellTiter-Glo ATP, 48 h; series mostly up to 45.8 µM; viability, % of control: at the top concentration
In short: (§1)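 qHTS format: cells plated (500/well), pin-dosed with MIPE 4.0 compounds, kept 48 h at 37 °C. Readout was CellTiter-Glo luminescence, median RLU.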
Also: nearly all actives have a fitted effect of over 35% in size.
Potency is read from the fitted curve at half-maximal effect.

SMILES	Potency	viability, % of control
O=c1[nH]c(=O)n([C@H]2C[C@@H](O)[C@@H](CO)O2)cc1C(F)(F)F	10.5 µM (active)	
CCOC(=O)N1CCN([N+]([O-])=NOc2cc(ON=[N+]([O-])N3CCN(C(=O)OCC)CC3)c([N+](=O)[O-])cc2[N+](=O)[O-])CC1	2.64 µM (active)	
O=C(CC12CC3CC(CC(C3)C1)C2)Nc1cccc2nc(NCCNCCO)ccc12	2.35 µM (active)	
COc1ccc(-c2oc3c(CC=C(C)C)c(O)cc(O)c3c(=O)c2O)cc1	10.5 µM (active)	
N#CC(c1ccnc(NCCc2cccnc2)n1)c1nc2ccccc2s1 (configuration not stated)	7.43 µM (active)	
CN[C@@H]1CN(c2ccc3c(=O)c(C(=O)O)cn(-c4nccs4)c3n2)C[C@@H]1OC	1.62 µM (active)	
CCC(C)SSc1ncc[nH]1 (configuration not stated)	3.72 µM (active)	
CCOC(=O)c1c(CSc2ccccc2)n(C)c2cc(Br)c(O)c(CN(C)C)c12		93.1%
C[C@@H]1O[C@@H](O[C@H]2CC[C@@]3(C)[C@H](CC[C@@H]4[C@H]3C[C@@H](O)[C@]3(C)[C@@H](C5=CC(=O)OC5)CC[C@]43O)C2)C[C@H](O)[C@@H]1O[C@H]1C[C@H](O)[C@H](O[C@H]2C[C@H](O)[C@@H](O)[C@@H](C)O2)[C@H](C)O1 (stereo in doubt)	0.34 µM (active)	
CNC1CCC(N(Cc2cccc(-c3ccncc3)c2)C(=O)c2sc3ccccc3c2Cl)CC1 (configuration not stated)	10.5 µM (active)	
NS(=O)(=O)c1cc(Cl)c(Cl)c(S(N)(=O)=O)c1		115%
CC[C@H](C)C(=O)O[C@H]1C[C@H](O)C=C2C=C[C@H](C)[C@H](CC[C@@H](O)C[C@@H](O)CC(=O)O)[C@H]21		101%
CC[C@H](NC(=O)[C@H](C)NC)C(=O)N1C[C@@H](O)C[C@H]1Cc1c(-c2[nH]c3cc(F)ccc3c2C[C@H]2C[C@H](O)CN2C(=O)[C@H](CC)NC(=O)[C@H](C)NC)[nH]c2cc(F)ccc12	20.9 µM (active)	
NC1(C(=O)N[C@@H](CCO)c2ccc(Cl)cc2)CCN(c2ncnc3[nH]ccc23)CC1	0.0833 µM (active)	
N#CC(c1ccc(Cl)cc1)c1c(Cl)cc(-n2ncc(=O)[nH]c2=O)cc1Cl (configuration not stated)	18.7 µM (active)	
CCc1cc(-c2n[nH]c(C)c2-c2ccc3c(c2)OCCO3)c(O)cc1O	8.33 µM (active)	
Cc1cn([C@@H]2C[C@@H](O)[C@H](CO)O2)c(=O)[nH]c1=O		113%
Cc1ccc(NC(=O)Nc2cc(C(F)(F)F)ccc2F)cc1Nc1ccc2c(c1)NC(=O)C2=Cc1ccc[nH]1	4.18 µM (active)	
CC(C)(C)c1nc(-c2cccc(NS(=O)(=O)c3c(F)cccc3F)c2F)c(-c2ccnc(N)n2)s1	7.43 µM (active)	
O=S(=O)(NCCNCC=Cc1ccc(Br)cc1)c1cccc2cnccc12	14.8 µM (active)	
COC(=O)Nc1ccc(-c2nc(N3CCOCC3)c3cnn(C4CCN(C(=O)OC)CC4)c3n2)cc1	0.0372 µM (active)	
CC[C@H](C=C[C@@H](C)[C@H]1CC[C@H]2[C@@H]3CC=C4C[C@@H](O)CC[C@]4(C)[C@@H]3CC[C@]12C)C(C)C		94.6% [at 23.2 µM]
COc1c(C)cnc(Cn2cnc3c(Cl)nc(N)nc32)c1C	0.187 µM (active)	
O=C1CCCC(=O)C1C(=O)c1ccc(C(F)(F)F)cc1[N+](=O)[O-]		100%
Cc1ccc(NC(=O)c2cccc(N(C)C)c2)cc1NC(=O)c1ccc(O)cc1	0.118 µM (active)	
C=C1[C@H](n2cnc3c(=O)[nH]c(N)nc32)C[C@H](O)[C@H]1CO	20.9 µM (active)	
Cc1nc(NC(=O)N2CCC[C@@H]2C(N)=O)sc1-c1csc(C(C)(C)C)n1	0.833 µM (active)	
CNC(=O)c1ccc2c(C(=Nc3cccc(CN(C)C)c3)c3ccccc3)c(O)[nH]c2c1	14.8 µM (active)	
O=C(Nc1ccccc1)Nc1ccc(-c2ccc(C(=O)[C@H]3CCC[C@H]3C(=O)O)cc2)cc1		117%
Cc1[nH]c(C=C2C(=O)Nc3ccc(S(=O)(=O)N(C)c4cccc(Cl)c4)cc32)c(C)c1C(=O)N1CCN(C)CC1	11.8 µM (active)	

Assay: Quantitative High-Throughput drug screen in 47 multiple myeloma cell lines against the NCATS MIPE library collection: OCIMY1_PLB cell viability assay (AID 1918979);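 as to viability: 100% = DMSO-only wells and 0% = cell-free media-only wells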
Details: OCI-MY1 myeloma viability, CellTiter-Glo ATP, 48 h; series mostly up to 45.8 µM; viability: at the top concentration
In short: as §1

SMILES	viability	Potency
COc1ccc(-c2oc3c(CC=C(C)C)c(O)cc(O)c3c(=O)c2O)cc1	109%	
CCC(C)SSc1ncc[nH]1 (configuration not stated)		8.33 µM (active)
CCOC(=O)c1c(CSc2ccccc2)n(C)c2cc(Br)c(O)c(CN(C)C)c12		16.6 µM (active)
C[C@@H]1O[C@@H](O[C@H]2CC[C@@]3(C)[C@H](CC[C@@H]4[C@H]3C[C@@H](O)[C@]3(C)[C@@H](C5=CC(=O)OC5)CC[C@]43O)C2)C[C@H](O)[C@@H]1O[C@H]1C[C@H](O)[C@H](O[C@H]2C[C@H](O)[C@@H](O)[C@@H](C)O2)[C@H](C)O1 (stereo in doubt)		0.241 µM (active)
CNC1CCC(N(Cc2cccc(-c3ccncc3)c2)C(=O)c2sc3ccccc3c2Cl)CC1 (configuration not stated)		23.5 µM (active)
CC[C@H](C)C(=O)O[C@H]1C[C@H](O)C=C2C=C[C@H](C)[C@H](CC[C@@H](O)C[C@@H](O)CC(=O)O)[C@H]21	121%	
N#CC(c1ccc(Cl)cc1)c1c(Cl)cc(-n2ncc(=O)[nH]c2=O)cc1Cl (configuration not stated)	117%	
Cc1cn([C@@H]2C[C@@H](O)[C@H](CO)O2)c(=O)[nH]c1=O	143%	
Cc1ccc(NC(=O)Nc2cc(C(F)(F)F)ccc2F)cc1Nc1ccc2c(c1)NC(=O)C2=Cc1ccc[nH]1		23.5 µM (active)
CC(C)(C)c1nc(-c2cccc(NS(=O)(=O)c3c(F)cccc3F)c2F)c(-c2ccnc(N)n2)s1	103%	
COC(=O)Nc1ccc(-c2nc(N3CCOCC3)c3cnn(C4CCN(C(=O)OC)CC4)c3n2)cc1		5.26 µM (active)
C[C@@H]1C[C@H]2[C@@H]3CCC4=CC(=O)C=C[C@]4(C)[C@@]3(F)[C@@H](O)C[C@]2(C)[C@@]1(O)C(=O)CO	116%	
CC(C)n1c(C=C[C@H](O)C[C@H](O)CC(=O)O)c(-c2ccc(F)cc2)c2ccccc21	96.4%	
Cc1ccc(NC(=O)c2cccc(N(C)C)c2)cc1NC(=O)c1ccc(O)cc1	89.3%	
C=C1[C@H](n2cnc3c(=O)[nH]c(N)nc32)C[C@H](O)[C@H]1CO	128%	
CNC(=O)c1cc(COc2nnc(Nc3ccc(Cl)cc3)c3ccoc23)ccn1		23.5 µM (active)
O=C(Nc1ccccc1)Nc1ccc(-c2ccc(C(=O)[C@H]3CCC[C@H]3C(=O)O)cc2)cc1	112%	
